Screens deposited in PubChem BioAssay by several laboratories.
HSF1 activator = HSF-1 activators, primary screen, NIH3T3-HGL cells, MG132 stress, luminescence, single point | NIH3T3-HGL HSF-1 luciferase reporter, 8 h; 100% = twice DMSO control signal | activation, % at 9 µM | 300,000 tested, 1.7% active;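 active = mean replicate activation of at least 50% with a set share of replicates each reaching 50%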
ARNT-TACC3 inh = disruptors of ARNT/TACC3 protein interaction, primary screen, biochemical, AlphaScreen, single concentration | inhibition, % at 9.99 µM | 390,000 tested, 0.66% active | AlphaScreen His-ARNT PAS-B/GST-TACC3 binding, luminescence; TACC3 fragment carries E629A point mutation | Transforming acidic coiled-coil-containing protein 3 (Homo sapiens), Q9Y6A5;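 active = mean inhibition of replicates at least 50% and at least half of replicates each reaching 50%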
HSF1 inh = HSF1 inhibitors in luciferase reporter cells, primary screen, cell-based, NIH3T3, luminescence | NIH3T3-HGL HSE-luciferase, MG132-induced, luminescence 8 h; hits give low values | activity change, negative = inhibition, % at 7.5 µM (by protocol) | 300,000 tested, 0.77% active | AID 2098, 2009;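 active = more than half of replicate wells show activity change below -50%, luminescence cut by over half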;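 note: luciferase reports HSF-1 transcriptional activity via heat shock element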
HSP90 refold inh = HSP90 inhibitors, primary screen, cell lysate, luminescence; Heat shock protein HSP 90 (rabbit reticulocyte lysate; luciferase refolding); Rabbit reticulocyte lysate, luciferase refolding luminescence, 3 h; inhibition, % at 5.6 µM; 290,000 tested, 0.91% active;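 active = inhibition above the screen-wide mean plus 3 SD, computed separately per campaign, cut at about 16% in these data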;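 note: inhibitors lower the luminescence because luciferase stays unfolded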
HIF act = HIF pathway transcriptional activators, primary screen, cell-based, U2OS HRE-luciferase, luminescence; 300,000 tested, 0.32% active; U2OS HRE-luciferase reporter; normalized: DMSO 0%, desferrioxamine 100%; activation, % at 7.5 µM (by protocol);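 active = mean activation of at least 10% of the iron chelator positive control signal, with at least half of replicates also reaching 10%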
A number is an active result; n = inactive; x = no result given. An excerpt weighted towards active compounds, which were near 3.1% of everything screened.

SMILES	HSF1 activator	ARNT-TACC3 inh	HSF1 inh	HSP90 refold inh	HIF act
O=C(C1CCCO1)N1CCC2(CC1)OCCO2 (configuration not stated)	n	n	-90	n	n
CN(C)c1ccc(/C=C/C=C2/C(=O)NC(=O)N(c3ccccc3)C2=O)cc1	119	n	n	n	n
CCC(=NCc1cc(OC)cc(OC)c1)c1c(O)[nH]c(=O)[nH]c1=O	n	n	n	n	66
O=C(C1CCC(=O)N1C1CCCC1)N1CCC2(CC1)OCCO2 (configuration not stated)	n	n	n	n	n
CNc1ccc2nc3ccccc3[n+](C)c2c1	n	68	n	n	n
COC(=O)[C@H]1[C@H](CO)[C@H]2Cn3c(ccc(-c4ccc(OC)cc4)c3=O)[C@@H]1N2C(=O)c1ccccc1F	x	n	x	x	x
O=C(CF)NC(NC(=S)Nc1ccccc1O)C(Cl)(Cl)Cl (configuration not stated)	54	n	n	n	n
CCc1ccc(-c2nn(Cc3ccccc3)cc2C=O)cc1	102	n	n	n	n
CCN1[C@@H]2c3ccc(-c4cccc(C(=O)N(C)C)c4)c(=O)n3C[C@H]1[C@H](CO)[C@H]2C(=O)OC	x	n	x	x	x
CC12CCC3C(CC=C4CC(O)CCC43C)C1C/C(=C\N1CCCC1)C2=O (configuration not stated)	63	x	n	n	n
c1ccc(CN2CCN(Cc3ccc4ccccc4c3)CC2)cc1	n	n	n	17	n
O=C1C(=O)c2ccccc2-c2ccccc21	n	n	-94	n	n
COC(=O)[C@@H]1[C@@H](CO)[C@@H]2Cn3c(cccc3=O)[C@H]1N2Cc1nccs1	x	n	x	x	x
Cc1ccsc1/C=C1\C(=O)NC(=S)N(C)C1=O	n	n	-67	n	n
C=CCn1c(O)c(C(CC)=NCc2cc(OC)cc(OC)c2)c(=O)[nH]c1=O	n	n	n	n	n
COc1ccc(/C=C2\C(=O)NC(=S)N(C)C2=O)cc1C	n	55	n	n	n
COc1ccc(C(=O)C2CCCN(Cc3ccc(C)s3)C2)c(OC)c1 (configuration not stated)	63	n	n	n	n
CCOP(=O)(C#CC(C)(C)C)C1(O)CCCCC1 (configuration not stated)	n	n	n	n	98
CCNc1cc(N2CCN(C)CC2)ccc1[N+](=O)[O-]	n	n	n	n	n
C[n+]1c2ccccc2nc2ccc(NCCO)cc21	n	n	n	n	n
CC(=O)c1c(C)n(CC2CCCO2)c2ccc(O)cc12 (configuration not stated)	70	n	n	n	n
COc1cc(/C=C/[N+](=O)[O-])ccc1OC(=O)c1cccnc1	n	n	n	n	n
O=C(O)C[C@@H]1CC[C@H]2NC[C@H](O)COC[C@@H]2O1	x	n	x	x	x
O=C1C(=O)c2cccc3cccc1c23	n	n	n	n	n
O=C(Cc1ccncc1)N1CCCCN2[C@H](C1)[C@@H](c1ccc(C#CC3(O)CCCC3)cc1)[C@@H]2CO	x	n	x	x	x
SMILES	HSF1 activator	ARNT-TACC3 inh	HSF1 inh	HSP90 refold inh	HIF act
CCCC#Cc1ccc([C@@H]2[C@H]3CN(C(=O)Cc4ccccn4)CCCCN3[C@H]2CO)cc1	x	n	x	x	x
CC=Cc1ccc2n(c1=O)C[C@@H]1[C@@H](CO)[C@H](C(=O)OC)[C@H]2N1S(=O)(=O)c1cccc(C)c1 (mixture of isomers)	x	n	x	x	x
CC(=O)c1c(C)n(Cc2ccccc2Cl)c2ccc(O)cc12	n	n	n	n	n
COC(=O)[C@H]1N[C@H]2c3ccc(C4=CCCC4)c(=O)n3C[C@H]2[C@@H]1CO	x	n	x	x	x
Cc1ccccc1S(=O)(=O)N1[C@@H]2c3ccc(-c4cccnc4)c(=O)n3C[C@H]1[C@H](CO)[C@H]2C(=O)O	x	n	x	x	x
COc1ccc(Br)cc1CN1CCN(CCO)CC1	n	n	-87	n	n
O=C(Cc1cccnc1)N1CCCCN2[C@H](CO)[C@@H](c3ccc(/C=C/c4ccccc4)cc3)[C@@H]2C1	x	n	x	x	x
COc1cc2c(cc1OC)CN(c1ccc([N+](=O)[O-])c(C(F)(F)F)c1)CC2	121	n	n	n	n
COc1cc2c(cc1/C=C/[N+](=O)[O-])OCO2	263	n	n	n	n
